Reference: PubChem BioAssay (Tox21)
Records with an inconclusive call do not appear. A number with no mark means an inactive call. Activity calls are given as the source filed them. Unless noted, calls come from the whole dose curve; as a rule, active = well fitted cell-killing curve with a large enough effect in the repeat runs; inconclusive = weak or mixed curves, or effect the other way; inactive = flat fitted curve, though single readings scatter.

assay: qHTS assay to identify small molecule agonists of the TGF-beta/Smad signaling pathway - cell viability counter screen (AID 1346829); settings: SBE-bla HEK293T viability, CellTiter-Glo luminescence, 5 h; series mostly up to 76.8 µM; activity change, negative = cytotoxicity: at the top concentration; note: top concentration of the series differs between compounds; nearly all actives have a fitted effect of over 45% in size
Procedure, shortened: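 SBE-bla HEK 293T cells plated overnight, compound exposure 5 hr at 37 C. Viability read in the same wells by CellTiter-Glo luminescence after 30 min at room temperature, following the beta-lactamase read.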
% is set by controls: 0 for no effect and ±100 for the full control effect.

Row | Compound | outcome | activity change, negative = cytotoxicity
1 | O=c1n(CCO)c(=O)n(CCO)c(=O)n1CCO | inactive | 
2 | NS(=O)(=O)c1cc(C(=O)O)cc(N2CCCC2)c1Oc1ccccc1 |  | 5.55% [at 35.3 µM]
3 | CN1CC(=O)NC1=N |  | -5.05% [at 35.3 µM]
4 | CCCCCCOC(=O)CCCCC(=O)OCCCCCC |  | -11%
5 | COc1c(N2C[C@@H]3CCCN[C@@H]3C2)c(F)cc2c(=O)c(C(=O)O)cn(C3CC3)c12 |  | 0.555% [at 35.3 µM]
6 | CO[C@]12C[C@@H](COC(=O)c3cncc(Br)c3)CN(C)[C@@H]1Cc1cn(C)c3cccc2c13 |  | 5.33% [at 35.3 µM]
7 | CC(C)(O)C#CC(C)(C)O |  | -4.95%
8 | COc1ccc(CCN(C)CCCC(C#N)(c2cc(OC)c(OC)c(OC)c2)C(C)C)cc1OC (configuration not stated) |  | -2.88% [at 35.3 µM]
9 | NC(=O)Nc1ccccc1 |  | -0.294%
10 | N=c1nc(N2CCCCC2)cc(N)n1O |  | -4.86% [at 35.3 µM]
11 | CCC(C)S (configuration not stated) |  | 8.43% [at 2.72 µM]
12 | CCN1CCC[C@H]1CNC(=O)c1c(O)c(Cl)cc(Cl)c1OC |  | -0.594% [at 35.3 µM]
13 | CCc1cccc2c(CCO)c[nH]c12 |  | 0% [at 35.3 µM]
14 | NS(=O)(=O)c1cc2c(cc1Cl)NC(C1CC3C=CC1C3)NS2(=O)=O (configuration not stated) |  | 0.54% [at 35.3 µM]
15 | O=C(O)CCCc1ccccc1 |  | -16% [at 35.3 µM]
16 | Cn1cc(S(C)=O)c(=O)c2ccc(F)cc21 (configuration not stated) |  | 1.42% [at 35.3 µM]
17 | CC(=O)OCC(CCn1cnc2cnc(N)nc21)COC(C)=O |  | 10.5% [at 35.3 µM]

assay: qHTS assay to identify small molecule agonists of the TGF-beta/Smad signaling pathway (AID 1346859; active = well fitted activation curve with a large enough effect in the signal ratio in the repeat runs, not every such curve was filed as active; the % refers to the signal ratio); settings: SBE-bla HEK293T, TGF-beta/Smad beta-lactamase reporter, 5 h; series mostly up to 76.8 µM; activation: at the top concentration
Procedure, shortened: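 Stable Smad binding element-beta-lactamase HEK 293T cells; 5 hr compound exposure at 37 C under 5% CO2; 2 hr room-temperature substrate step; fluorescence excited at 405 nm, collected at 460 nm and 530 nm.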

Row | Compound | outcome | activation
18 | CC(C)(C)c1ccc(O)c(O)c1 | inactive | 
19 | Oc1ccc(C2CNCCc3c2cc(O)c(O)c3Cl)cc1 (configuration not stated) |  | 5.03% [at 35.3 µM]
20 | CCOC(C)(C)C |  | -0.766%
21 | CC(=O)Nc1c(I)cc(I)c(C(=O)O)c1I |  | 4.62% [at 35.3 µM]
22 | N=C(N)c1ccccc1 |  | 2.59%
23 | Cc1cnc(NS(=O)(=O)c2ccc(N)cc2)nc1 |  | 0.912% [at 35.3 µM]
24 | COc1cc(C(=O)N2CCCCCCC2)cc(OC)c1OC |  | -1.86% [at 35.3 µM]
25 | NS(=O)(=O)c1ccc(C(=O)O)cc1 |  | 4.05% [at 35.3 µM]
26 | CC(NC(CCc1ccccc1)C(=O)O)C(=O)N1C(=O)N(C)CC1C(=O)O (configuration not stated) |  | 6.4% [at 35.3 µM]
27 | N#Cc1ccc(C2CCCc3cncn32)cc1 (configuration not stated) |  | 0.785% [at 35.3 µM]
28 | Cc1ccc(Cl)cc1Cl |  | -0.615%
29 | COCCc1ccc(OCC(O)CNC(C)C)cc1 (configuration not stated) | inactive | 
30 | CCCC(=O)O[C@]1(C(=O)CO)CC[C@H]2[C@@H]3CCC4=CC(=O)CC[C@]4(C)[C@H]3[C@@H](O)C[C@@]21C |  | 0.0234% [at 35.3 µM]
31 | CCOC(=O)c1cccc(N)c1 |  | 3.85% [at 35.3 µM]
32 | CCN(CC)CCOCCOC(=O)C1(c2ccccc2)CCCC1 |  | -0.246% [at 35.3 µM]
33 | CCCN(CCC)CCc1cccc2c1CC(=O)N2 |  | 1.13% [at 35.3 µM]
34 | NC(=O)c1cn(Cc2c(F)cccc2F)nn1 |  | 1.52% [at 35.3 µM]
35 | CC(C)CNCC(C)C |  | -0.328%

Row | Compound | outcome | activation
36 | O=c1n(CCO)c(=O)n(CCO)c(=O)n1CCO | inactive | 
37 | NS(=O)(=O)c1cc(C(=O)O)cc(N2CCCC2)c1Oc1ccccc1 |  | 1.69% [at 35.3 µM]
38 | CN1CC(=O)NC1=N |  | 2.04% [at 35.3 µM]
39 | CCCCCCOC(=O)CCCCC(=O)OCCCCCC |  | -4%
40 | COc1c(N2C[C@@H]3CCCN[C@@H]3C2)c(F)cc2c(=O)c(C(=O)O)cn(C3CC3)c12 |  | -1.11% [at 35.3 µM]
41 | CO[C@]12C[C@@H](COC(=O)c3cncc(Br)c3)CN(C)[C@@H]1Cc1cn(C)c3cccc2c13 |  | 0.774% [at 35.3 µM]
42 | CC(C)(O)C#CC(C)(C)O |  | 0.754%
43 | COc1ccc(CCN(C)CCCC(C#N)(c2cc(OC)c(OC)c(OC)c2)C(C)C)cc1OC (configuration not stated) |  | -6.3% [at 35.3 µM]
44 | NC(=O)Nc1ccccc1 |  | -0.156%
45 | N=c1nc(N2CCCCC2)cc(N)n1O |  | -0.123% [at 35.3 µM]
46 | CCC(C)S (configuration not stated) |  | -0.527% [at 2.72 µM]
47 | CCN1CCC[C@H]1CNC(=O)c1c(O)c(Cl)cc(Cl)c1OC |  | 0.304% [at 35.3 µM]
48 | CCc1cccc2c(CCO)c[nH]c12 |  | 0.147% [at 35.3 µM]
49 | NS(=O)(=O)c1cc2c(cc1Cl)NC(C1CC3C=CC1C3)NS2(=O)=O (configuration not stated) |  | -4.54% [at 35.3 µM]
50 | O=C(O)CCCc1ccccc1 |  | -5% [at 35.3 µM]
51 | Cn1cc(S(C)=O)c(=O)c2ccc(F)cc21 (configuration not stated) |  | 0% [at 35.3 µM]
52 | CC(=O)OCC(CCn1cnc2cnc(N)nc21)COC(C)=O |  | -1.45% [at 35.3 µM]
